# Assay results published in PubChem BioAssay (NCATS).
# Inconclusive results are not listed. Entries that show only a call come without a potency. Calls of active or inactive are those of the source. Calls follow the shape of the dose curve; as a rule, active = well fitted inhibition curve with a large enough effect; inconclusive = small, poorly fitted or top-dose-only effect; inactive = no such curve, though single readings can be large or run the other way.
# How the values were obtained:
# [1] = molecular target: N-terminal Xaa-Pro-Lys N-methyltransferase 1 (Homo sapiens) (UniProt Q9BV86); test: qHTS Assay for Inhibitors of N-terminal methyltransferase 1 (NTMT1): LOPAC validation of the NTMT1 SAHH-coupled ThioGlo3 Assay (AID 1347143);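 also: SAH from peptide methylation measured as thiol fluorescence via SAHH coupling and ThioGlo3; nearly all actives have a fitted effect of over 70% in size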
# N-terminal Xaa-Pro-Lys N-methyltransferase 1 (Homo sapiens), sequence (Q9BV86 whole entry, looked up): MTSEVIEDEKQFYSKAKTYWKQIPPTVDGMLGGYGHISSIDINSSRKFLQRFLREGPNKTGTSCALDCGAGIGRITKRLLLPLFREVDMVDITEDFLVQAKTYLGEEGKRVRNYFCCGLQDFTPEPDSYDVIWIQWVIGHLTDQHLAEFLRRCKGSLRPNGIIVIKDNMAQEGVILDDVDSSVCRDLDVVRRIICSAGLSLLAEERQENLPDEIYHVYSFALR
# Outline: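 In this qHTS pilot against the LOPAC set, 125nM NTMT1 met compounds tested at multiple concentrations, and fluorescence was normalized to background.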
# [2] = test system: Zika virus NS2B-NS3 protease (unlinked); test: Optimization of GU AMC qHTS for Zika virus inhibitors: Unlinked NS2B-NS3 protease assay (AID 1347151); also: nearly all actives have a fitted effect of over 80% in size
# Outline: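 Unlinked protease (25 nM final); buffer 10 mM Tris-HCl pH 8.0 + 0.01% Tween 20; AMC substrate; 15 min RT, dark; Δfluorescence normalized to no-inhibitor/no-enzyme controls; 4-parameter Hill fit.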
# Potency is read from the fitted curve at half-maximal effect.
SMILES,Potency [1],Potency [2]
C[C@@H]1O[C@@H](O[C@H]2C[C@@H](O)[C@]3(CO)[C@@H]4C(CC[C@]3(O)C2)[C@@]2(O)CC[C@H]([C@@H]3COC(=O)C3)[C@@]2(C)C[C@H]4O)[C@H](O)[C@H](O)[C@H]1O (some centres undefined),inactive,inactive
C[N+]1(C)C2CCC1CC(OC(=O)c1c[nH]c3ccccc13)C2 (centres undefined),31.6 µM (active),inactive
NNC(=O)c1ccc(O)cc1,inactive,inactive
COc1ccc2c(c1)C13CCCCC1C(C2)N(C)CC3 (centres undefined),inactive,inactive
C[C@H](N)CN1CCc2ccc(Br)cc21,inactive,inactive
Cc1sc2ccccc2c1CC1=NCCN1,79.4 µM (active),26.7 µM (active)
CC12NC(Cc3ccccc31)c1ccccc12 (centres undefined),inactive,inactive
NNC(N)=O,inactive,inactive
Clc1cc(I)cc(Cl)c1NC1=NCCN1,inactive,inactive
OCc1cnc[nH]1,inactive,inactive
CCCN1CC[C@@H]2c3cc(O)ccc3CC[C@@H]21,inactive,inactive
C[C@H]1C2Cc3ccc(O)cc3[C@@]1(C)CCN2CC1CC1,inactive,inactive
N[C@@]1(C(=O)O)CC[C@@H](C(=O)O)C1,inactive,inactive
NCCc1ccc(S(=O)(=O)F)cc1,inactive,inactive
COc1ccc(CNC(=O)/C=C/c2ccc3[nH]cc(CCN(C)C)c3c2)cc1,inactive,inactive
[Cl-].[Cl][Pt].[NH2-].[NH2-].c1ccncc1,7.08 µM (active),inactive
CNc1ccc2oc(C[C@H]3O[C@@]4(CC[C@H]3C)O[C@H]([C@H](C)C(=O)c3ccc[nH]3)[C@H](C)C[C@H]4C)nc2c1C(=O)O,56.2 µM (active),23.8 µM (active)
c1ccc2cc(CC3=NCCN3)ccc2c1,inactive,inactive
C[C@H](Cc1ccc2c(c1)OC(C(=O)O)(C(=O)O)O2)NC[C@H](O)c1cccc(Cl)c1,inactive,inactive
NC(CCCCCP(=O)(O)O)C(=O)O (centres undefined),inactive,inactive
CCCC[N+]1(C)C2CC(OC(=O)[C@H](CO)c3ccccc3)CC1C1OC12 (some centres undefined),inactive,inactive
CCCn1c(=O)c2[nH]c(C3CCCC3)nc2n(CCCOC(=O)c2ccc(S(=O)(=O)F)cc2)c1=O,inactive,inactive
